Only some compounds are listed: those with a hit (about 3.1% of all), similar ones and a draw of the others.
esBAF inh = inhibitors of esBAF chromatin remodeling in mouse ES cells. Bmi1-luciferase knock-in reporter, 24 h; 100% = twice the neutral-well signal. reporter increase, % at 12.5 µM. hit rate 2% among 350,000. AID 602393; in the data active = activation above about 40%; inconclusive = no clear call, values can overlap the other calls;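 note: 0% = median of the plate's neutral control wells and 100% = double that signal; a rise in the Bmi1 reporter signal indicates esBAF inhibition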
Rtt109 HAT inh = blocks Candida albicans Rtt109/Vps75 acetyltransferase activity; purified Rtt109/Vps75, ThioGlo CoA-SH fluorescence, 4 h; inhibition, % at 34.9 µM; hit rate 0.16% among 330,000;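 active = inhibition of at least 50% in every replicate; inconclusive = best replicate reaches 50% inhibition but some replicates fall short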
Target sequence (Q5AAJ8 whole entry, looked up): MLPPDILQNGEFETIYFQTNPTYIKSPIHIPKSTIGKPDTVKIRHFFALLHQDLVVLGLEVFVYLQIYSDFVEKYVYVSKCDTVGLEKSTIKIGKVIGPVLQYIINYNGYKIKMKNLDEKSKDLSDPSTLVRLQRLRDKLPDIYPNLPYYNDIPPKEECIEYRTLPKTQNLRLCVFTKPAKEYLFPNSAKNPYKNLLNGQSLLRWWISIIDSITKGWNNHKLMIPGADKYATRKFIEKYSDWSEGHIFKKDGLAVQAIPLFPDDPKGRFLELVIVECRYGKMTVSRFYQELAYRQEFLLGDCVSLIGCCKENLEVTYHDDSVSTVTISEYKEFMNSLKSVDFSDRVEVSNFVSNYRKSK
MITF act = MITF TRPM1 promoter activation in melanoma cells. SK-MEL-5 TRPM1-promoter luciferase, 24 h; % of positive control, neutral wells = 0. activation, % at 12.5 µM. hit rate 0.75% among 300,000. AID 588334;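 active = mean activation of at least 80% with every replicate also reaching 80%; inconclusive = mean reaches 80% but some replicate falls short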;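 note: 0% = neutral control wells and 100% = parthenolide positive control wells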
C2C12 statin = protects C2C12 myotubes from simvastatin toxicity; rescue of ATP level, % at 7.49 µM; hit rate 0.78% among 330,000; ATP luminescence, 48 h; scaled: DMSO 0, geranylgeraniol control 100; AID 602340;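 active = mean ATP rescue above about 67%, or every replicate alone reaching that limit, limit read from the data, passing the limit was not always enough; inconclusive = no clear call, values can overlap the other calls; inactive = mean under the limit and some replicate under it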;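 note: myotubes were challenged with 10 µM simvastatin during compound exposure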
Wnt act = Wnt/beta-catenin pathway activation; Wnt/beta-catenin reporter cell assay, activator, plate reader; AID 743398; activation, % at 9.35 µM; hit rate 1.2% among 300,000; in the data active = activation above about 30%, passing the limit was not always enough; inconclusive = no clear call, values can overlap the other calls;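 note: 0% = neutral control wells and 100% = positive control wells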
Active calls of the source: *; u = inconclusive; x = not tested or not shown.

SMILES | esBAF inh | Rtt109 HAT inh | MITF act | C2C12 statin | Wnt act
O=C(Nc1cccnc1)c1cn(-c2ccccc2)nc1-c1cccs1 | 57.6* | x | 58.9 | 9.2 | 29.0
CC1(C)CC(=O)C(=Cc2cn(CCC#N)nc2-c2ccc(Cl)cc2)C(=O)C1 | x | -1.5 | 10.7 | x | -1.9
COc1cccc(-c2nc(CC(=O)O)cs2)c1OC | x | 6.6 | x | x | -1.5
Clc1cnc(N/N=C/c2cccs2)c(Cl)c1 | x | 8.8 | u | x | x
O=C(Nc1cccc([N+](=O)[O-])c1)c1ccc2c(c1)OCCO2 | x | -3.3 | 61.7 | x | 47.3*
CCC(=O)N[C@H]1C=C[C@H](CC(=O)NCC2CCCCC2)O[C@@H]1CO | -3.5 | x | x | -4.2 | x
O=C(Nc1cccc(-c2ccc(N3CCOCC3)nn2)c1)c1ccc(F)cc1F | x | 1.8 | u | -19.0 | 19.1
CC(C)(C)C(=O)COC(=O)CNC(=O)c1ccc(Oc2ccccc2)cc1 | -11.9 | 3.4 | -8.0 | 140.8* | -3.6
O=C(NC(=S)Nc1ccccc1Br)c1ccc2c(c1)OCO2 | x | -0.4 | 110.0* | x | 2.3
CCCCOC(=O)Cn1c(=O)c2c(nc3n2CCCCN3c2ccc(C)cc2)n(C)c1=O | -9.5 | -4.9 | -9.2 | 103.4* | -2.2
CCC1(C)Cc2ccccc2C(=O)N1 (stereo not given) | 0.4 | -17.9 | -6.9 | 0.3 | 2.1
CC1CC(C)(C)N2C(=O)C3(Nc4ccccc4S3)c3cccc1c32 (stereo not given) | -0.7 | 14.7 | -14.6 | 29.1 | x
Cc1noc(C)c1S(=O)(=O)Nc1ccc2c(c1)CC(=O)N([C@@H](C)CO)C[C@@H](C)[C@@H](CN(C)Cc1ccc(Cl)c(Cl)c1)O2 | 3.4 | x | x | u | x
CO[C@@H]1CN(C)C(=O)c2ccc(NC(=O)Nc3cccc(F)c3)cc2OC[C@@H](C)NC[C@@H]1C | -1.7 | x | x | -20.2 | x
CN(C(=O)c1cccc(C#N)c1)c1nnc(-c2ccncc2)s1 | x | -6.9 | -2.9 | x | x
CCC1(C)Cc2ccccc2C(=S)N1 (stereo not given) | -7.0 | x | -9.9 | 87.9* | -3.3
CCCC#Cc1ccc2c(c1)O[C@@H](CN(C)C(=O)Nc1ccccc1F)[C@H](C)CN([C@H](C)CO)S2(=O)=O | -0.8 | x | x | -21.2 | x
Cc1oc(-c2ccc(Cl)cc2)nc1CS(=O)CC(=O)NC1CCCC1 (stereo not given) | 1.3 | -5.0 | -4.8 | 98.9* | 1.1
O=[N+]([O-])c1ccccc1OCCCOc1cccc2cccnc12 | 59.7* | 8.0 | x | -10.7 | 12.8
CN1C(=O)c2cc(NC(=O)NC3CCCC3)ccc2OC[C@H]2O[C@@H](CC(=O)O)CC[C@@H]21 | 0.4 | x | x | 23.1 | x
Cn1c(-n2c(-c3ccco3)nc3ccccc3c2=O)nc2ccccc21 | 49.0* | -4.1 | 18.8 | x | 8.1
CCOC(=O)CSc1nc2cc(OC)ccc2cc1C#N | 32.7 | 3.6 | 110.9* | 3.2 | 67.5*
CO/N=C/c1ccc(Sc2ccccc2N)c([N+](=O)[O-])c1 | -2.2 | 3.6 | -8.6 | 127.9* | x
CC(C)C(=O)N(c1ccc2oc(=O)sc2c1)S(=O)(=O)c1ccccc1 | 4.3 | 13.7 | -11.6 | 105.8* | -1.6
Clc1ccc(OCc2nc(-c3ccccn3)no2)c(Br)c1 | -14.1 | 2.3 | x | -22.9 | 11.4
SMILES | esBAF inh | Rtt109 HAT inh | MITF act | C2C12 statin | Wnt act
O=c1oc(/C=C/c2ccccc2)nc2sc3c(c12)CCC3 | x | 1.3 | 104.6* | x | 5.9
COC(=O)c1ccc(/C=C2\SC(=S)N(CCCC(=O)N3CCOCC3)C2=O)cc1 | -2.9 | 2.7 | -2.3 | -3.5 | -0.7
C[C@H](O)C#Cc1ccc2c(c1)O[C@@H](CN(C)CC1CCOCC1)[C@@H](C)CN([C@@H](C)CO)S2(=O)=O | -6.4 | x | x | -4.0 | x
CCOc1ccc(CCNC(=O)/C=C/c2ccco2)cc1OCC | 2.4 | 5.3 | 19.6 | 18.4 | 34.3*
COc1ccc(C(=O)CNc2ccccc2C#N)cc1 | 49.5* | -2.5 | 60.4 | -3.6 | 5.1
O=C(C[C@@H]1C[C@H]2c3cc(NC(=O)C4CCC4)ccc3O[C@H]2[C@@H](CO)O1)NC1CCCCC1 | 4.2 | x | x | 2.0 | x
Clc1ccc2nc(CSc3nc4ccccc4o3)cn2c1 | 7.1 | 1.8 | x | 7.6 | 58.5*
Cc1ccc(C(=O)N=c2sccn2C)cc1S(=O)(=O)N1CCOCC1 | 62.7* | -11.8 | 99.4* | -5.1 | 8.9
O=C(c1cc([N+](=O)[O-])cc([N+](=O)[O-])c1)N(Cc1nnc(-c2ccccc2Cl)o1)C1CC1 | x | 3.4 | -32.6 | x | -2.0
COc1cc(/C=C2\SC(=O)N(CCN)C2=O)ccc1OS(=O)(=O)c1cc(C)ccc1C | x | -0.5 | 0.5 | x | 39.0*
Cc1nc2sc(C(c3ccc(Br)cc3)N3CC(C)OC(C)C3)c(O)n2n1 (stereo not given) | 5.6 | x | -4.1 | 91.4* | x
CO[C@H]1CN(C)C(=O)c2ccc(NC(=O)C3CCOCC3)cc2OC[C@@H](C)N(CC2CC2)C[C@H]1C | 0.8 | x | x | 1.9 | x
O=S(=O)(N[C@H]1CC[C@H](CCn2cc(C3CC3)nn2)O[C@@H]1CO)c1ccc(Cl)cc1 | -0.6 | x | x | 3.4 | x
COc1ccc(NC(=O)N2C[C@@H](O)COC[C@@H]3O[C@@H](CC(=O)N4CCN(C)CC4)CC[C@H]32)cc1 | 3.4 | x | x | 4.1 | x
COc1ccc(C(=O)OCCc2ccc(O)cc2)cc1 | 50.3* | 3.2 | 130.3* | 7.7 | 16.9
COc1ccc(-c2ccc(C(=O)NCc3cccs3)c3occc23)c(C)c1 | 72.0* | x | x | -18.7 | 0.5
O=C(Nc1nc(-c2ccc3c(c2)OCO3)cs1)C1CC1 | 7.4 | -34.9 | 92.6* | x | -1.2
Cc1ccc(N=Cc2nc(-c3ccc(C)cc3)oc2O)cc1 | x | -16.8 | 15.6 | x | -0.3
O=C(Nc1ccc(Cl)cc1)Nc1ccccc1Sc1ncc([N+](=O)[O-])s1 | 36.1 | u | -49.0 | 18.3 | 32.7*
CC(C)NC(=O)N[C@H]1CC[C@@H](CC(=O)NCCN2CCCC2)O[C@H]1CO | -0.6 | x | x | -0.8 | x
C/C=C/c1ccc2c(c1)O[C@H](CN(C)C(=O)Cc1cccnc1)[C@@H](C)CN([C@@H](C)CO)S2(=O)=O | 2.2 | x | x | 11.1 | x
CCCNC(=O)Nc1ccc2c(c1)C(=O)N(C)[C@H]1CC[C@@H](CC(=O)O)O[C@@H]1CO2 | -2.9 | x | x | 8.1 | x
COCc1cc(C)nc2sc(C(=O)Nc3ccc(C(=O)OC)cc3)c(N)c12 | 15.3 | -1.7 | x | -11.8 | 0.5
O=C(NCCc1cccs1)C1CC(c2ccc([N+](=O)[O-])cc2)=NO1 (stereo not given) | 58.8* | -4.6 | 90.5* | 6.4 | 34.4*
Cc1c(C(C)C)c(=O)n(-c2ccc(S(=O)(=O)NC(C)C)cc2)n1C | 13.7 | 1.4 | -12.6 | -1.9 | -3.1
COc1cccc(N(C(=O)Cc2cccs2)C(C(=O)NC2CCCC2)c2ccncc2)c1 (stereo not given) | 51.6* | 6.7 | 12.9 | 30.5 | 6.7
Cn1c(=O)c2c(nc(NC3CCCCC3)n2CC(=O)C23CC4CC(CC(C4)C2)C3)n(C)c1=O | 13.7 | 56.5* | -18.3 | 10.5 | x
CCNC(=O)[C@H]1[C@H](CO)[C@H]2Cn3c(ccc(-c4cccc(F)c4)c3=O)[C@H]2N1Cc1cc(F)ccc1F | -2.8 | x | x | 23.2 | x
CC(C)c1[nH]nc2c1C(C(C)C)C(C#N)=C(N)O2 (stereo not given) | -12.6 | -3.7 | -9.4 | 71.9* | -5.8
CCC1=C(c2ccc(C)cc2)S(=O)(=O)N=C1N1CCC(C(=O)NCCCN2CCCCC2C)CC1 (stereo not given) | -1.3 | 7.3 | 16.8 | 115.4* | -0.9

Screening results deposited in PubChem BioAssay by Broad Institute.
